From PubChem BioAssay AID727 (The Scripps Research Institute Molecular Screening Center, 2007)
The whole screen tested about 97,000 compounds, of which about 810 (0.84%) were called active. Cut-off read from the data, not from the text of the source: active = inhibition above about 19%; inactive = the rest. Shown is part of a subset that was picked to be rich in actives.

target: Focal adhesion kinase 1 (Homo sapiens) (UniProt Q05397); test: FAK kinase inhibitors, primary screen, biochemical (AID 727); details: biochemical FAK kinase activity assay; active compounds read high;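 tested at 7 µM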;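 note: 0% = DMSO and 100% = reference compound high control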
Sequence (Q05397 whole entry, looked up): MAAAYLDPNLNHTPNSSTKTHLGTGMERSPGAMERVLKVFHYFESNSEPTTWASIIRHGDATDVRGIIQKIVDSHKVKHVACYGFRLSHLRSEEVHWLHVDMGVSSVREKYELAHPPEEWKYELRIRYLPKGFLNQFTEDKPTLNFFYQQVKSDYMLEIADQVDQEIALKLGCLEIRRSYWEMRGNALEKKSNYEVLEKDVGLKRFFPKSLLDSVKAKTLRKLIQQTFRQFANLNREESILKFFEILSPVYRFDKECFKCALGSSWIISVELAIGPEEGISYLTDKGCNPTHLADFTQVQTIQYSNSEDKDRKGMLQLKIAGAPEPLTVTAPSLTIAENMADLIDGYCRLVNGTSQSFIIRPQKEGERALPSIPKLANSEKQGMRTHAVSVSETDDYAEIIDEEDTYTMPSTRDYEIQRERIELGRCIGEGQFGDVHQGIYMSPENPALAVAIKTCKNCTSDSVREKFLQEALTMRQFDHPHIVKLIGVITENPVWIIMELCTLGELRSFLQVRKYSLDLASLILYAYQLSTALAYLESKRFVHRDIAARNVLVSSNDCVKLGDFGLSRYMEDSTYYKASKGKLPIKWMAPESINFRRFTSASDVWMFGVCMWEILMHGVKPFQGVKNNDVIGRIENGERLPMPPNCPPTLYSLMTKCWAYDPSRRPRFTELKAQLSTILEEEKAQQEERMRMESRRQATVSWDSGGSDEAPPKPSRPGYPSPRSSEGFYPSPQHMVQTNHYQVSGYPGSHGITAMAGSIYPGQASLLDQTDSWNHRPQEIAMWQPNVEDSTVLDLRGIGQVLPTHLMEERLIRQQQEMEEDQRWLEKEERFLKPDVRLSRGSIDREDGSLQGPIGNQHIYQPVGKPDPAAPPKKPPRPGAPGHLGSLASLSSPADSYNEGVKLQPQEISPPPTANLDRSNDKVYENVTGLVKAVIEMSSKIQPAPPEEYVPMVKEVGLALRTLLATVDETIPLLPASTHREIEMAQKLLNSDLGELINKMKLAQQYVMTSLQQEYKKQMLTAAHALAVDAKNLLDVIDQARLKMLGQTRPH

inhibition, inactive:
C=CCn1c(SCc2c(C(=O)OC)sc(N)c2C(=O)OC)nnc1-c1ccc(Cl)cc1 1.31%
Cc1cc(C)n(-c2nc(SCC(=O)N3CCCC3)c3c4c(sc3n2)CCCC4)n1 1.79%
O=C(CSc1nc2cccnc2n1Cc1ccccc1)N1CCc2ccccc21 1.41%
Cc1ccc(/C=N/NC(=O)Cn2nc(C)c(Br)c2C)o1 -0.29%
CCOC(=O)CSc1nc2ccc(C)cc2[nH]1 -1.86%
CC(C)CC[n+]1ccn(C2=C([O-])c3ccccc3C(=O)/C2=N\S(=O)(=O)c2ccccc2)c1 0.45%
Cc1nn(Cc2ccc(C(=O)N3N=C(C(F)F)CC3(O)C(F)F)cc2)c(C)c1[N+](=O)[O-] (stereo unspecified) -1.38%
CCn1c(SCC(=O)Nc2nc(C)cs2)nnc1C(C)NC(=O)c1ccccc1 (stereo unspecified) -0.18%
C[C@H](NC(=O)OC(C)(C)C)c1nnc(SCC(=O)Nc2ccc(Br)cc2)o1 -1.41%
Cc1ccc(/C=N\n2c(-c3ccccc3)n[nH]c2=S)s1 0.69%
O=C(Nc1ccccc1)c1cccnc1Nc1ccccc1 1.76%
O=C(c1ccc(Cl)c(Cl)c1)N1CCCC1 -2.15%
OC(C#CCN1CCOCC1)(c1ccccc1)C1CCCCC1 (stereo unspecified) 0.89%
CCOC(=O)CC(=O)CSc1nc(-c2ccccc2)cc(-c2ccc(Cl)cc2)c1C#N -8.83%
Cc1nn(C)cc1CNC(=O)Nc1ccc(Cl)cc1 0.55%
Cc1cc(C)c2c3c(sc2n1)C(c1ccccc1)C(C#N)=C(N)O3 (stereo unspecified) 1.94%
COc1ccc(C)cc1N(C)C(=O)c1coc(=O)c2ccccc12 1.58%
Cc1nc2ccccc2c(-c2ccccc2)c1C(=O)c1ccccc1 0.7%
OCCN(Cc1ccccc1)Cc1ccc(Cl)cc1 1.29%
COC(=O)CN(C(=S)Nc1ccc(Cl)cc1)C1CC(=O)N(c2ccc(OC)cc2)C1=O (stereo unspecified) 1.24%
Cc1nc(N2CCOCC2)nc2c1CCCC2 -0.58%
CCn1c(SC)nc(O)c(C(c2ccc(OC)c(O)c2)c2c(O)nc(SC)n(CC)c2=O)c1=O -2.86%
Cc1nonc1NC(=O)c1ccccc1Br -1.88%
C=CCn1c(=O)c2ccccc2n2c(SCC(=O)N3CCCc4ccccc43)nnc12 5.22%
N#C/C(=C\c1ccccc1)c1n[nH]c(Cn2cncn2)n1 -0.5%
COc1cccc(/C=N/NC(=O)C(=O)N2CCCC2)c1 -2.37%
Cc1nc(NNC(=O)c2ccccc2)cc(-c2ccccc2)n1 -0.62%
Cc1[nH]n(-c2ccc([N+](=O)[O-])cc2)c(=O)c1C=NCCN1CCN(C(=O)c2ccccc2F)CC1 6.47%
CCc1ccc(CNC(=O)C2CC(=O)N(CCc3ccc(C)cc3)C2)cc1 (stereo unspecified) -1.09%
COc1ccc(-c2oc3ncn(Cc4ccco4)c(=N)c3c2-c2ccc(OC)cc2)cc1 3.43%
O=C(Cn1cc(/C=N/NC(=O)c2cccc(C(F)(F)F)c2)c2ccccc21)Nc1ccc(F)cc1 -6.09%
COc1ccc(CCn2c(=N)c(C(=O)NCc3ccco3)cc3c(=O)n4cccc(C)c4nc32)cc1 1.33%
CNC(=O)c1csc(-c2ccccc2)n1 -0.71%
CCCNC(=O)Nc1ccccc1C(=O)Nc1ccc(OC)cc1 4.85%
CCn1c(CNC(=O)c2ccccc2)nnc1SCC(=O)N1CCN(c2ccccc2)CC1 1.01%
Cc1cccc(COc2ccccc2/C=N/Nc2ccc([N+](=O)[O-])cc2)c1 14.6%
COc1cc(OC)c(NC(=O)c2ccc(Br)o2)cc1Cl 2.86%
O=C1C2N=NN(CC(=O)N3N=C(c4cccc5ccccc45)CC3c3ccccc3)C2C(=O)N1c1ccccc1 (stereo unspecified) 1.07%
Clc1ccccc1-c1cc(COc2ccc3ccccc3c2)no1 5.83%
Cc1cccc(NC(=O)c2cc(N3C(=O)CCC3=O)ccc2Cl)n1 -0.12%
Cc1ccc(S(=O)(=O)N(CC(=O)N/N=C/c2ccc(F)cc2)c2cccc3cccnc23)cc1 3.64%
CCC(=O)Nc1ccc2c(c1)nc(CCN1CCN(C)CC1)n2C -1.8%
CCC(C)NC(=O)CCCc1ccccc1 (stereo unspecified) 2.61%
O=C(Nc1ccc(Cl)cn1)c1cnn2cccnc12 5.62%
Nc1ccccc1SCc1cc([N+](=O)[O-])cc2c1OCOC2 0.81%
CCN(CC)Cc1cc(C(C)=O)ccc1O -1.48%
O=c1c2ccccc2nc2n1C(CSCc1ccccc1)CS2 (stereo unspecified) 7.02%
COc1ncnc2sc3c(c12)CCCC3 3.78%
Cc1ccc(OCC(=O)N/N=C/c2ccncc2)cc1 1.58%
Cc1ccc(NC(=S)NC(=O)c2ccc(-c3ccccc3)cc2)c(C)c1 1.93%
COC(=O)c1ccc(NC(=O)C23CC4CC(C2)CC(n2cnc(Cl)n2)(C4)C3)cc1 2.71%
COc1ccc(C2(CNC(=O)C(c3ccccc3)c3ccccc3)CCOCC2)cc1OC 1.78%
O=[N+]([O-])c1ccccc1NCc1ccc(Cl)cc1 1.41%
CCN1C(=O)/C(=C\N2CCOCC2)SC1=S -1.1%
Oc1ccc(-c2onc3ccc(Cl)cc23)cc1 5.87%
Cc1nn(C)c(Oc2ccccc2)c1CCNS(=O)(=O)c1ccc(F)cc1 0.76%

inhibition, active:
CCc1ccccc1NC(=O)CSc1nnc([C@@H](NC(=O)OC(C)(C)C)C(C)CC)o1 (stereo partly specified) 25.9%
O=[N+]([O-])c1ccc(Oc2ccc(F)cc2Br)c2ccncc12 19.1%
COCCn1c(C)cc(C(=O)CSc2ncnc3sc4c(c23)CCC4)c1C 83.3%
COC(=O)c1c(NC(=O)CSc2nncs2)sc2c1CCCCC2 19.5%
Oc1ccccc1/C=N/n1c(-c2cccs2)n[nH]c1=S 29.4%
